The list is not random: actives were taken first. Their share in the collection is about 4.2%.
S1P4 antag – S1P4 receptor antagonists, primary screen, cell-based; 0.26% of 220,000 active; S1P4-expressing cells, antagonist mode, reporter read-out; inhibition, % at 4.98 µM; AID 1510, 2009; in the data active means inhibition above about 29%
Target sequence (O95977 whole entry, looked up): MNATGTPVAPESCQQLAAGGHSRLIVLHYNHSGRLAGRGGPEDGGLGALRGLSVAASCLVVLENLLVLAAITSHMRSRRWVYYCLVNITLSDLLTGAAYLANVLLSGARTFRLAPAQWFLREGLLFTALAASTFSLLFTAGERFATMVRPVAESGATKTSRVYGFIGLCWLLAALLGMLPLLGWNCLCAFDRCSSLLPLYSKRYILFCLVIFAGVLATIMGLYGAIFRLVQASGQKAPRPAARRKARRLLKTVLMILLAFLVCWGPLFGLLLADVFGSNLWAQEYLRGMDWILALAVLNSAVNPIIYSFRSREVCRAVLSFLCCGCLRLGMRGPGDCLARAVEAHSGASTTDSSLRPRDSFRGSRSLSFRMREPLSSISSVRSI
CHOP inhibitor – inhibitors of CHOP promoter induction, primary screen, cell-based, unfolded protein response, luciferase reporter. CHO-K1 CHOP-promoter luciferase, tunicamycin-induced, 15-18 h. inhibition, % at 10 µM. 3.8% of 220,000 active. AID 2732, 2010;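 active means compounds that reduced the stress-induced luciferase reporter signal by more than about 70% of percent inhibition, limit read from the data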
Hsp70 act – Hsp70 transcriptional activators, primary screen, cell-based, HeLa, Hsp70 promoter luciferase, luminescence, 10 µM; HeLa Hsp70 promoter luciferase reporter; scaled: vehicle 0, proteasome-inhibitor control 100%; 0.04% of 200,000 active; AID 1203, 2008; activation, % at 10 µM;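 active means activation above the mean across all tested compounds plus 3 SD, cutoff set per campaign, cut at about 5.5% in these data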
S1P4 agonist – S1P4 receptor agonists, primary screen, cell-based. AID 1509, 2009. S1P4-expressing cell line, agonist reporter assay. activation, % at 4.98 µM. 0.35% of 220,000 active. Sphingosine 1-phosphate receptor 4 (Homo sapiens), O95977; in the data active means activation above about 11%
Each line names hits and unclear results; the compound was inactive in the other large screens.

Cc1nc2sc(C(c3ccc(Cl)cc3)N3CCN(c4ccccc4F)CC3)c(O)n2n1 (stereo unspecified)	CHOP inhibitor 83
O=C(N/N=C/c1cccnc1)c1cc2c(ccc3ccccc32)o1	CHOP inhibitor 91.3
Cc1ccc(NC(=O)CN2C(=O)N/C(=C/c3cccn3-c3ccc(C(=O)O)cc3)C2=O)cc1	none
COc1ccc(/C=N/NC(=O)CCn2nc(C)cc2C)cc1O	none (no result: Hsp70 act)
Oc1c(C(Nc2ccccn2)c2ccccn2)ccc2cccnc12 (stereo unspecified)	none
COc1cc(C(=O)Nc2cc(-c3nc4cc(C)ccc4o3)ccc2C)cc(OC)c1OC	none
O=C(COC(=O)c1ccncc1)NCc1ccccc1	none
O=c1cc(N2CCN(c3ccccc3)CC2)[nH]c(=O)n1C1CCCCC1	CHOP inhibitor 78
CC(C)CC(=O)Nc1cccc2c1C(=O)N(c1ccccc1)C2=O	none
O=C(CN1C(=O)c2ccccc2C1=O)Nc1sc2c(c1C(=O)NCC1CCCO1)CCC2 (stereo unspecified)	none
O=C1CN(C(=O)c2ccc(Br)o2)C(c2ccccc2)c2cc(Cl)ccc2N1 (stereo unspecified)	CHOP inhibitor 84
CCOC(=O)C1CCN(c2ccc(Cl)nn2)CC1	none
Cc1ccc(CC2SC(=O)NC2=O)cc1Cl (stereo unspecified)	none
N#C/C(=N/Nc1ccc(OC(F)(F)F)cc1)C(N)=S	CHOP inhibitor 74 (no result: Hsp70 act)
CN1C(=O)c2cccc(NCCCN3C(=O)c4ccccc4C3=O)c2C1=O	none
O=C(O)CCCC(=O)NNc1ncnc2ccccc12	none
CC(=O)C1=C(C)NC(=O)NC1c1ccccc1OCC(=O)NCCc1ccccc1 (stereo unspecified)	none
CC(=O)OCCNc1cc(Sc2nc3ccccc3[nH]2)c2nonc2c1[N+](=O)[O-]	CHOP inhibitor 107
O=C(NCc1ccco1)c1cc2n(n1)C(C(F)(F)F)CC(c1ccc(Cl)c(Cl)c1)N2 (stereo unspecified)	CHOP inhibitor 88
CCn1cc(C(=O)O)c(=O)c2cc(F)c(N3CCN(C(=O)Nc4ccccc4)CC3)cc21	none
O=C(NCc1ccco1)C1CCN(C(=O)c2cc3sccc3n2Cc2ccc(Cl)cc2)CC1	none
Oc1ccccc1C(Nc1nccs1)c1ccc2cccnc2c1O (stereo unspecified)	CHOP inhibitor 71 (no result: Hsp70 act)
COc1ccc(S(=O)(=O)Nc2ccc(F)c(F)c2)cc1Cl	none
CC1Cc2ccccc2N1C(=O)Cn1nnc(-c2ccccc2NC(=O)C2CCC2)n1 (stereo unspecified)	none
CSc1nc(C)c2c(n1)N(c1cccc(C)c1)CC2	CHOP inhibitor 88.2
N/C(=N\c1nc(CSc2ccccn2)cc(=O)[nH]1)Nc1ccc(Cl)cc1Cl	none (no result: Hsp70 act)
COc1ccc2nc(C)cc(SCC(=O)N/N=C/c3ccc(O)cc3O)c2c1	none
CC(C)(C)N(Cc1cc2ccccc2[nH]c1=O)C(=O)c1cccnc1	none
Nc1ccc(Cl)c(-c2nc3ncccc3o2)c1	none
CCCc1cc(-c2n[nH]c(=S)n2C(C)c2ccccc2)cs1 (stereo unspecified)	CHOP inhibitor 96
Cc1ccc(NC(=O)COC(=O)c2ccc3c(c2)C(=O)N(CCc2ccccc2)C3=O)c(C)c1	CHOP inhibitor 77.8
COC(=O)c1cccc2c1-c1ccccc1/C2=N/O	CHOP inhibitor 86.6
CCOC(=O)c1[nH]ncc1CN1CCC(Cc2ccccc2)(C(=O)OCC)CC1	none (no result: Hsp70 act)
O=C(CSc1ccc2ccccc2c1)N1CCN(c2ccc(O)cc2)CC1	none (no result: Hsp70 act)
CCOC(=O)c1ccc(Oc2nc(NC(C)(C)C)nc(N(C)C)n2)cc1	none
O=C(Nc1ccc(O)c2c(=O)cc(-c3ccccc3Cl)oc12)c1cccc(Cl)c1	none
CCOc1ncccc1C(=O)OCc1cc(=O)oc2c(C)c(C)ccc12	CHOP inhibitor 75.0
COc1cnc(-c2cccc(C(F)(F)F)c2)[nH]c1=O	none
Cc1[nH]c2ccc(F)cc2c1CCN(Cc1ccco1)C(=S)NC(C)(C)C	CHOP inhibitor 81
CCOc1cc(/C=N\NC(=O)Cn2nc([N+](=O)[O-])cc2C)ccc1OCc1cccc2ccccc12	CHOP inhibitor 88
Cc1cccc(CSc2ncnc3ccccc23)c1	CHOP inhibitor 73
O=S(=O)(NCCc1csc(-c2cccnc2)n1)c1ccc(Cl)s1	CHOP inhibitor 78
CC(=O)C1=C(c2ccccc2)NC(=O)NC1c1ccccc1OCC(=O)Nc1ccccc1 (stereo unspecified)	CHOP inhibitor 72
O=C1N=C(N2CCCCC2)S/C1=C/C1=Cc2ccccc2OC1	none
O=C1c2oc3ccccc3c(=O)c2C(c2cccs2)N1CCCN1CCOCC1 (stereo unspecified)	CHOP inhibitor 80
Cc1cccc(NCc2ccccc2OCc2ccccc2F)c1	none
Cc1ccc(-n2ncc3c(N4CCN(c5ccccc5)CC4)ncnc32)c(C)c1	CHOP inhibitor 84
COc1ccc(Sc2nc(-c3ccccn3)ncc2OC)cc1	none
COc1ccc2c(=O)c(-c3ccccc3C)c(C)oc2c1	none
CC(C)(C)Nc1nc(SCc2ccccc2)nc(N2CCOCC2)n1	CHOP inhibitor 74
O=C(CNc1ccc2ccccc2c1)N/N=C/C=C/c1cccc([N+](=O)[O-])c1	CHOP inhibitor 90
Cn1c(SCc2nc(-c3ccc(Cl)cc3)no2)nnc1-c1ccccc1	none
CC(=O)OCCCNc1cc(Sc2ccc(C)cc2)c2nonc2c1[N+](=O)[O-]	CHOP inhibitor 109
O=C(Oc1ccc2ccccc2c1)c1cncc(Br)c1	CHOP inhibitor 94
CCOC(=O)N1CCN(CC(=O)Nc2ccc(Oc3ccccc3)cc2)CC1	CHOP inhibitor 81.9
COC(=O)c1cc2c(s1)-c1ccccc1CC2	CHOP inhibitor 91
CCOC(=O)C1CCN(CC(=O)Nc2c(C(=O)OC)[nH]c3ccc(Cl)cc23)CC1	none (no result: CHOP inhibitor)
COc1cccc(NC(=S)N(CCc2nc3cc(C)c(C)cc3[nH]2)Cc2cccnc2)c1	none
CC(C)CC(=O)NC(=S)NNC(=O)c1ccc(NC(=O)C2CCCCC2)cc1	CHOP inhibitor 72.0
O=[N+]([O-])c1cc(-c2nc(-c3ccncc3)no2)cc([N+](=O)[O-])c1	none
CCC(C)c1ccccc1NC(=O)COC(=O)c1ccc(N2CCCC2)c([N+](=O)[O-])c1 (stereo unspecified)	none
CCOc1ccc(/C=C2\SC(=S)N(C(C(=O)O)c3ccccc3)C2=O)cc1OC (stereo unspecified)	none (no result: Hsp70 act)
Cc1cccc(C(=O)O/N=C(\N)c2ccc(Br)cc2)c1	none
CCCCCn1c(NCc2ccco2)nc2ccccc21	none
CC1(C)CC(=O)c2sc(NS(=O)(=O)Cc3ccccc3)nc2C1	none
N#Cc1nc(COc2ccc(Cl)cc2)oc1NCc1ccc2c(c1)OCO2	CHOP inhibitor 73.3
CCC(C)Sc1nc2c(cnn2-c2ccccc2)c(=O)[nH]1 (stereo unspecified)	CHOP inhibitor 77.7
CCCC(=O)Nc1nc2ccc3nc(C)sc3c2s1	CHOP inhibitor 75

From PubChem BioAssay
